# Test results from paper PMC4336329 (PLoS ONE, 2015).
# The whole screen tested about 310,000 compounds, of which about 14,000 (4.5%) showed an effect of 50% or more. Effects have a minus sign here. The sample as a whole holds a higher share of strong results than the screen did.
# Target: human ether-à-go-go-related gene (hERG) potassium channel (human, UniProt Q12809)
# Test: primary screen, population patch clamp on CHO cells stably expressing hERG; higher = less effect of the substance
# 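Also: peak tail current of the secondary pulse compared with the same well before compound.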
# Chain of human ether-à-go-go-related gene (hERG) potassium channel (Q12809 whole entry, looked up): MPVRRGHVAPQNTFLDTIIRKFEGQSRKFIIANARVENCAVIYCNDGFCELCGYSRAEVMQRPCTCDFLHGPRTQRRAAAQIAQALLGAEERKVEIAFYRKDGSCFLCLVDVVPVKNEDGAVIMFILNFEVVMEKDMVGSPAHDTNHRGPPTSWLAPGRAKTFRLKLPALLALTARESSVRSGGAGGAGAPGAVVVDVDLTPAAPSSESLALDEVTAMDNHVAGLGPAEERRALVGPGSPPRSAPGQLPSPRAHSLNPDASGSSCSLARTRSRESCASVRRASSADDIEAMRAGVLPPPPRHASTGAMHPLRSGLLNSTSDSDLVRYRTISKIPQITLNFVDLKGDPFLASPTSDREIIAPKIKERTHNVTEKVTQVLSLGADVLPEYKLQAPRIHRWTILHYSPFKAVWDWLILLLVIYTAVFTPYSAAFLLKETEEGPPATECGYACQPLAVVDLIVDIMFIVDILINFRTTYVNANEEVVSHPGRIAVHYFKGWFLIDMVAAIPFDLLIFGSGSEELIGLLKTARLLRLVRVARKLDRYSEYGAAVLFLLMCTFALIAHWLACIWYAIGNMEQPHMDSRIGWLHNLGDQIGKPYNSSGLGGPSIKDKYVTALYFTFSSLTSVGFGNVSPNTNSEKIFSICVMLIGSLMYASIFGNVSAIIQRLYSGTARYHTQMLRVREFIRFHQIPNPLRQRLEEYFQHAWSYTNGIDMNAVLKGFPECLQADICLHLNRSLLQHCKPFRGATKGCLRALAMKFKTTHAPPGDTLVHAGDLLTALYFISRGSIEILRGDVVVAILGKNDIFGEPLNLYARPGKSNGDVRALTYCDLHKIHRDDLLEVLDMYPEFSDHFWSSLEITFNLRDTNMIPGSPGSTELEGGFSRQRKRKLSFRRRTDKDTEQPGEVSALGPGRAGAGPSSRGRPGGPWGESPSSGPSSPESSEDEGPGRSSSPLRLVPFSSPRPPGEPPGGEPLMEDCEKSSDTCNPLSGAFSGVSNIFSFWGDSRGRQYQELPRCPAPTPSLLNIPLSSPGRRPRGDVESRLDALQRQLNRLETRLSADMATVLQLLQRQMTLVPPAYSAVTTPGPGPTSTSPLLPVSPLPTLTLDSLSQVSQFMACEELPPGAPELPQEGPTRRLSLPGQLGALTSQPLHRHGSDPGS
row,Structure (SMILES),"hERG current change (%, negative = inhibition) at 10uM [%]"
1,O=C(OCc1cc(=O)oc2cc(O)ccc12)c1cc(S(=O)(=O)N2CCOCC2)ccc1F,5.32
2,CCOC(=O)c1c(NC=O)sc2c1CCC2,-2.89
3,CC(=O)c1c(C(C)=O)c(C)n(C(c2ccccc2)c2ccccc2)c1C,-9.83
4,CC1=CC(C)[C@@H]2COC(c3ccc(O)cc3)[C@H]1C2C (some centres unmarked),4.96
5,CCCn1c2ccc(F)cc2c2nnc(NN)nc21,-1.94
6,CCOC(=O)c1sc(S(C)(=O)=O)c2c1CCc1conc1-2,8.59
7,CC(=O)Nc1ccc(N2CCN(Cc3ccccc3)CC2)cc1,-14.6
8,N#Cc1ccsc1NC(=O)CN1CCCCC1,-5.6
9,Cc1ccc(C(=O)c2cc([N+](=O)[O-])ccc2N2CCN(C)CC2)cc1,-64.5
10,Cc1cc(C)c(S(=O)(=O)NCC2CCC(C(=O)NCCCN3CCC(C)CC3)CC2)c(C)c1 (centres unmarked),-77.2
11,CC1CC2(CC(C)(C(=O)CSc3nc4ccccc4s3)OC2=O)C(=O)O1 (centres unmarked),-1.16
12,CCc1ccc2ncc(S(=O)(=O)c3ccc(C)c(C)c3)c(N3CCCC3)c2c1,0.769
13,O=C(NCC1CCCO1)c1ccccc1-c1nc(-c2ccc(F)cc2)no1 (centres unmarked),-31.1
14,Cc1ccccc1-c1nnc(CN2CCN(C(=O)c3ccco3)CC2)o1,-14.2
15,CC(C)c1cc(C(=O)N2CCCC(N3CCN(c4ccc(F)cc4)CC3)C2)no1 (centres unmarked),-72.1
16,Oc1cc2c(cc1CN1CCN(c3ccc(F)cc3)CC1)OCO2,-1.5
17,COc1ccc(NC(=O)c2cc(Cl)ccc2NC(=O)c2ccco2)c(OC)c1,-85.2
18,COc1ccc(N2CCN(C(=O)C(=O)c3c(C)[nH]c4ccccc34)CC2)cc1,-14.1
19,Cc1ccc(OCC(=O)N(Cc2ccco2)C2CCS(=O)(=O)C2)cc1C (centres unmarked),-38.8
20,Cc1ccc2[nH]c(=O)c(CN3CCCCC3)c(-c3ccccc3)c2c1,-53.6
21,Cn1c(=O)c2ncn(CC(=O)Nc3nc(-c4ccc(Cl)cc4)cs3)c2n(C)c1=O,12.1
22,CC(=O)n1cc(CO)c2ccccc21,9.03

row,Structure (SMILES),"hERG current change (%, negative = inhibition) at 10uM [%]"
1,CCOC(=O)C1CCCN(C(=O)CSc2ccc(NC(C)=O)cc2)C1 (centres unmarked),14.9
2,O=C(NCc1cccs1)c1cnc(Cl)c(Cl)c1,11.7
3,CC(=O)Nc1ccc(OCC(O)CN2CCN(c3ccc(F)cc3)CC2)cc1 (centres unmarked),-23.4
4,COc1ccc2c(c1)c(C(=O)N/N=C/c1ccc(Cl)cc1)c(C)n2C,-58.6
5,COC(=O)c1ccc(OC)cc1OCC(=O)N1CCN(c2ccc(F)cc2)CC1,-33
6,O=C(CCn1c(=O)[nH]c2ccccc2c1=O)Nc1ccccc1,16.4
7,CCOC(=O)Cn1c(=O)oc2cc(S(=O)(=O)Nc3cc(OCC)ccc3OCC)ccc21,-42.3
8,COC(=O)c1cc(NC(=O)c2cccc(F)c2)cc(C(=O)OC)c1,5.98
9,O=C(Nc1ccc(C(F)(F)F)cc1)C1CCN(c2cnccn2)CC1,-12.5
10,Cc1nc(N2CCN(C(=O)c3cccs3)CC2)c2c3c(sc2n1)CCCC3,-63.8
11,COc1ccc2[nH]cc(CCN3C(=O)CCC3=O)c2c1,10.7
12,O=C(CN1CCCCCC1)NCc1ccccc1,10.1
13,COc1ccc(N2CCN(Cc3cc(=O)oc4cc(-c5ccccc5)c(O)cc34)CC2)cc1,-0.18
14,Cc1c(NC(=O)C(C)OC(=O)c2cc3c4ccccc4n(C)c3s2)c(=O)n(-c2ccccc2)n1C (centres unmarked),-68.5
15,CCCCN(CC)CCCNC(=O)c1cc2cc3ccc(OC)cc3nc2o1,-64.5
16,NNC(=O)CN1C(c2ccc(Br)cc2)=Nc2ccc(Br)cc2C1c1ccccc1 (centres unmarked),-30.8
17,COc1ccccc1NC(=O)COC(=O)c1ccccc1C(=O)N1CCN(c2ccccc2)CC1,-42.3
18,Br.Cc1cccc(N2C(=O)SC(SC(=Nc3ccccc3)Nc3ccccc3)C2=O)c1 (centres unmarked),15.3
19,CC(C)CCNC(=O)C1CCC(=O)N1CCc1ccccc1 (centres unmarked),9.14
20,CCN(Cc1nc2ccccc2c(=O)[nH]1)Cc1cc(=O)oc2cc(C)c(C)cc12,-41.4
21,C(=N\Nc1nc(N2CCCC2)nc(N2CCCC2)n1)/c1ccncc1,2.85
22,Cc1cccc(CCNCc2cc3cc(C)cc(C)c3[nH]c2=O)c1,-30.8

row,Structure (SMILES),"hERG current change (%, negative = inhibition) at 10uM [%]"
1,COc1ccccc1NC(=O)N1CCC(c2nc3ccccc3o2)CC1,-6.16
2,COc1ccc(C(=O)Nc2ccc(Cl)cc2C(=O)NCc2ccco2)cc1,-0.702
3,Cl.c1ccc(CC2=NCCN2)cc1,7.57
4,Cc1ccc(C(=O)NCc2ccccc2CN2CCCC2)cc1S(=O)(=O)N1CCOCC1,-61.4
5,Cc1cccc(NC(=O)CCC2CCN(C(=O)c3ccc(C)s3)CC2)c1,-65.5
6,Cc1cccc(NC(=O)CN2CCOCC2)c1C,13.9
7,Cl.OCCN1CCN(CC/C=C2/c3ccccc3Sc3ccc(C(F)(F)F)cc32)CC1,-47.1
8,CN1CCN(C(=O)c2cc3cc(Cl)ccc3[nH]2)CC1.Cl,-35.7
9,CCOC(=O)CNS(=O)(=O)c1cc(-c2nn(C)c(=O)c3ccccc23)ccc1C,-52.8
10,CCN1CCc2c(sc(NC(=S)NC(=O)c3ccco3)c2C(N)=O)C1,2.95
11,CCCSc1nsc(NC(=O)C(c2ccccc2)c2ccccc2)n1,19.3
12,O=[N+]([O-])CC(c1ccccc1)c1c[nH]c2ccccc12 (centres unmarked),10.6
13,COc1cccc(NC(=O)NC2CCN(Cc3nnnn3Cc3ccc4c(c3)OCO4)CC2)c1,-23.3
14,CCOC(=O)c1ccc(NCc2ccncc2)cc1,-1.66
15,CC(C)(C)NC(=O)COc1coc(CN2CCN(Cc3ccccc3)CC2)cc1=O,-1.29
16,Cn1nc(NC(=O)C2CCC2C(=O)O)c2c(F)cccc21 (centres unmarked),-0.347
17,Oc1cc2c(cc1CN1CCc3ccccc3C1)OCO2,-0.697
18,O=C(CN1C(=O)NC(CCc2ccccc2)C1=O)NC1CC1 (centres unmarked),18.8
19,CN(CC(=O)Nc1ccc(F)c(F)c1F)C(=O)c1ccc(-n2cncn2)cc1,-63.8
20,Cc1ccc(C(=O)N2CCN(c3ccc(F)cc3)CC2)cc1S(=O)(=O)N1CCCCC1,-54
21,Cc1ccc(S(=O)(=O)NCC2CCC(C(=O)NCCCN3CCOCC3)CC2)cc1 (centres unmarked),10.8
